Source: PubChem
SF-1 inh – inhibitors of human nuclear receptor SF-1 | Q13285 | CHO-K1 Gal4-SF-1 LBD luciferase reporter | inhibition, % at 10 µM | hit rate 0.55% among 65,000;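 active = inhibition above the mean inhibition of all tested compounds plus 3 SD, cut at about 48% in these data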
Target sequence (Q13285 whole entry, looked up, the tested form may be a part): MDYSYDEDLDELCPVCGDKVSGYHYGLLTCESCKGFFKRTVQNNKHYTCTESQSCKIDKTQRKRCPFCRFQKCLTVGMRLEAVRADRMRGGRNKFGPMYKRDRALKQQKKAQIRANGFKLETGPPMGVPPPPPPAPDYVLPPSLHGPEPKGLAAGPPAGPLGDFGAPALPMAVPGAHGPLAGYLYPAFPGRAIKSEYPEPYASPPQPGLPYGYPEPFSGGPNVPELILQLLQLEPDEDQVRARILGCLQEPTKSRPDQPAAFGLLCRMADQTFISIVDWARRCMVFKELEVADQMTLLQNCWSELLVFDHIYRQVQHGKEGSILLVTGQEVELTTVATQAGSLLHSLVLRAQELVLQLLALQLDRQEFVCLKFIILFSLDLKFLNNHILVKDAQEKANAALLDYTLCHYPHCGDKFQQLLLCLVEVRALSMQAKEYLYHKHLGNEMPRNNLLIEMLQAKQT
Large screens that a line does not name were inactive. The entries come from a sample that favours hits as a whole.

CC(C)OC(=O)CSc1nnnn1-c1ccc2c(c1)OCCO2	none
Cc1cc(NC(=O)c2noc3c2CCCCC3)no1	none
c1ccc(-c2noc(C3CCCCC3)n2)nc1	none
CCOC(=O)CSC(CC)C(=O)Nc1nnc(C(C)C)s1 (stereo not given)	none
c1cc(CNc2ccc3c(c2)OCO3)ccn1	none
Cc1ccc(C)c(S(=O)(=O)c2c(N)n(/N=C/c3ccco3)c3nc4ccccc4nc23)c1	none
COC(=O)c1ccc(Oc2cc(C)nc(-n3nc(C)cc3C)n2)cc1	SF-1 inh 51
CCOC(=O)C1=C(C)Nc2ncnn2C1/C=C/c1ccccc1 (stereo not given)	none
Cc1ccc(C)c(NC(=O)CSc2nnc(-c3ccncc3)n2N)c1	none
CCC(OC(=O)CCc1nc2ccccc2[nH]c1=O)C(=O)c1ccccc1 (stereo not given)	none
CC(=O)c1cn(CC(=O)NCc2cccnc2)c2ccccc12	none
O=C(OCC(=O)N1CCCCCC1)c1cccs1	none
Cc1ccc(-c2nc(CS(=O)CC(=O)NCc3ccccn3)c(C)o2)cc1 (stereo not given)	none
CCNC(=O)NC(=O)COC(=O)c1ccccc1SCC(=O)NC(=O)NCC	none
COc1ccc2c(c1)CCc1c(C(=O)NC3CCCCC3)noc1-2	none
CCC1(CC)C(=O)N=C2c3ccccc3C(=O)N21	none
Cc1ccc(Cn2c(CN3CC(C)OC(C)C3)nc3c2c(=O)n(C)c(=O)n3C)cc1 (stereo not given)	none
Cn1c(C(C#N)C(=O)c2ccco2)nc2ccccc21 (stereo not given)	none
CCc1ccccc1NC(=O)c1nnn(CC(=O)Nc2ccccc2C)c1N	none
CCOC(=O)c1ccc(NC(=O)N(CC)CC)cc1	none
O=C1/C(=C/Nc2ccc3c(c2)OCO3)CCc2ccccc21	SF-1 inh 74
CCCc1noc(-c2ccc(-c3ccccc3)cc2)n1	none
N#Cc1c(NC(=O)CN2CCN(S(=O)(=O)c3ccc4c(c3)OCCO4)CC2)sc2c1CCC2	none
COC(=O)c1cn(C(C)C(=O)NCc2ccco2)c2ccccc12 (stereo not given)	none
COc1ccc(-n2nnnc2SCC(=O)c2cc3ccccc3o2)cc1	none
O=S(=O)(Nc1ccc2c(c1)nc1n2CCOC1)c1ccc(Cl)cc1	none
Cc1cc(N2CCc3ccccc32)n2ncnc2n1	none
Nc1nonc1C(=O)NCCNCc1cc(Br)ccc1OCc1ccc(F)cc1	SF-1 inh 57
CC(=O)c1c(C)[nH]c(C(=O)OCCCCN2C(=O)c3ccccc3C2=O)c1C	SF-1 inh 84
O=C(CN1C(=O)CSC1=O)N1CCc2ccccc2C1	none
CN1CCN(C2=C(Cl)C(=O)N(c3cccc(Cl)c3)C2=O)CC1	none
O=C(CN(CC1CCCO1)C(=O)CCC(=O)Nc1ccccn1)NCC1CCCO1 (stereo not given)	none
CCOC(=O)c1c(C)[nH]c(C(=O)C(C)OC(=O)c2cccc(OCc3c(C)noc3C)c2)c1C (stereo not given)	SF-1 inh 81
CC(=O)c1c(C)nc2nonc2c1N	none
Cn1c(-c2ccc3c(c2)OCO3)cnc1NCc1ccccc1	none
CCCC12CN3CC(C)(CN(C1)C3c1ccc(OC(C)C)cc1)C2=O (stereo not given)	none
COCCCNC(=O)c1ccc(NS(C)(=O)=O)cc1	none
CCOC(=O)C1CCN(S(=O)(=O)c2ccc(-c3nc4ccccc4s3)s2)CC1	none
COc1ccc(CCNC(=O)c2nonc2N)cc1OC	none
CCOc1ccc2[nH]c(S(=O)(=O)CC)nc2c1Cl	none
O=C(CCS(=O)(=O)c1ccc(Br)cc1)N1CCN(c2ccccc2F)CC1	none
Cc1cc(C(=O)CSc2nncs2)c(C)n1-c1ccc2c(c1)OCO2	none
CCN(CC)c1ccc2cc(NC(=O)CCC(=O)O)c(=O)oc2c1	SF-1 inh 59
Cc1ccc2c(c1)[nH]c1c(N3CCN(Cc4ccccc4)CC3)ncnc12	SF-1 inh 50
CCn1c(=NC(=O)CN2C(=O)CCC2=O)sc2c(C)cc(C)cc21	none
CCOc1ccc(S(=O)(=O)Nc2ccccc2C(=O)NCC2CCCO2)cc1 (stereo not given)	none
CN(C)c1ccc2c(c1)OC(N)=C(C#N)C2c1cccc(F)c1 (stereo not given)	SF-1 inh 56
Cc1c(C(=O)N2CCCC2)oc2c1-c1[nH]ncc1CC2	none
CCOC(=O)N1CCC(NC(=O)C2CCCN(S(=O)(=O)c3cccnc3)C2)CC1 (stereo not given)	none
CCOC(=O)c1cc2sccc2n1CCCN1C(=O)c2ccccc2C1=O	none
CCn1c2ccccc2c2cc(NC(=O)CSc3nnnn3-c3ccccc3)ccc21	SF-1 inh 70
CCc1c(C)nc2ncnn2c1NCCc1ccc(OC)cc1	SF-1 inh 85
c1ccc2c(c1)CCN(c1ncnc3c1[nH]c1ccccc13)C2	SF-1 inh 86
COc1cc2c(cc1NC(=O)c1cncc(Br)c1)oc1ccccc12	none
Cc1cc(NC(=O)c2ccc3c(c2)OCCO3)no1	SF-1 inh 51
CCOC(=O)Cn1c(CN2CC(C)OC(C)C2)nc2c1c(=O)n(C)c(=O)n2C (stereo not given)	none
O=C(CSc1nnnn1-c1ccccc1)NC(=O)Nc1ccc2c(c1)OCCO2	none
O=C(COc1ccc(Cl)cc1Cl)Nc1ccccn1	none
O=C(CCCC(=O)N(CC(=O)NC1CCCCC1)Cc1ccc2c(c1)OCO2)Nc1ccccn1	none
O=C(CCn1nc(-c2ccccc2)c2ccccc2c1=O)NCC1CCCO1 (stereo not given)	none
O=C(Nc1nnc(C2CC2)o1)c1ccc(S(=O)(=O)N2CCCc3ccccc32)cc1	SF-1 inh 49
CN(C)c1ccc(N/C=C/C(=O)c2ccccc2)cc1	SF-1 inh 66
COc1ccc2nc(NC(=O)c3ccc(-n4nc(C)cc4C)cc3)sc2c1	none
COc1ccc(-c2nc(CS(=O)CC(=O)N3CCCC3)c(C)o2)cc1 (stereo not given)	none
Cc1occc1C(=O)NCc1cccc(CNC(=O)c2ccoc2C)c1	none
COc1ccc(OC)c(-c2cc(C(=O)NCc3ccco3)no2)c1	none
CCOC(=O)c1ccccc1NC(=O)c1ccc(NS(C)(=O)=O)cc1	none
CC1CCN(c2ccc(NC(=O)c3cccnc3)cc2)CC1	none
Cc1cc(NC(=O)c2ccc3c(c2)OCO3)no1	none
O=c1cc(N2CCN(c3cccc(Cl)c3)CC2)[nH]c(=O)n1C1CCCCC1	SF-1 inh 80
O=C(Nc1ccc2c(c1)OCO2)c1cccs1	none
CC1=CC(=C2C(=O)c3ccccc3C2=O)C=C(C)O1	none
COc1cccc(-n2c(SCC(=O)NCCc3ccccc3)nnc2-c2ccoc2C)c1	none
COC(=O)NCc1ccc(S(=O)(=O)N2CCOCC2)cc1	none
Nc1nc(N)c2sc3nc4c(cc3c2n1)CCC4	none
CC(C)CCNC(=O)NC(=O)COc1ccccc1C#N	none
Cc1ccc(-n2cc(-c3ccccc3)[nH]c2=O)cc1F	none
O=C(N(c1ccccc1)c1ccccc1)n1ccnc1	none
Cc1onc(-c2ccccc2Cl)c1-c1nc(-c2ccccn2)no1	none
CCSCCOC(=O)C1=C(C)NC(=O)NC1c1cc(OC)ccc1OC (stereo not given)	none
CC(=O)c1cccc(NC(=O)CN(c2ccc(C)cc2)S(=O)(=O)c2cccc3nonc23)c1	none
Cc1ccc(-c2nc(NC(=O)CSc3nnnn3-c3ccccc3)ns2)cc1	none
c1ccc(-c2noc(-c3ccc4ccccc4c3)n2)nc1	SF-1 inh 91
CN(C)c1cccc(C(=O)NC2CCCCCC2)c1	none
Cc1nnc(NC(=O)NCN2C(=O)C3C4C=CC(C4)C3C2=O)s1 (stereo not given)	none
O=C(Nc1ccc(F)cc1F)c1noc2c1CCC2	none
Cc1cc(-c2ccco2)n(CC(=O)NCc2ccco2)n1	none
CC1(C)CC(=O)C(CC2=C(O)CC(C)(C)CC2=O)=C(O)C1	none
COC(=O)c1cc2oc3ccccc3c2n1Cc1ccccn1	none
CCOC(=O)c1c(C)c(C(=O)Nc2ccc(N(C)C)cc2)c(C)n1CC	none
Cn1c(-c2ccc(F)cc2)cnc1SCC(=O)Nc1ccccc1N1CCOCC1	none
O=C(CN(C1CCCCC1)S(=O)(=O)c1ccc(Cl)cc1)NCCCO	none
Cc1cc2c(cc1C)NC(c1c(C)n(C)n(-c3ccccc3)c1=O)C1=C(CC(C)(C)CC1=O)N2 (stereo not given)	none
COc1ccc(S(=O)(=O)N(CC(=O)N2CCN(C)CC2)c2ccc(C)cc2)cc1OC	none
